Data on 20 molecules can be found in PubChem BioAssay.

Unmarked numbers belong to inactive results. For some of these results: Potency and affinity values are given separately. Calls of active or inactive are those of the source. Unless noted, no rule for the calls is given here.

As usually defined, the inhibition is the change of the read-out against control, counted positive when it falls.

A short description of assay [1]: antimalarial activity against Dd2 strain (AID 2302;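 active = growth inhibition above 50% at the single 2 µM test dose, taken to imply half-maximal potency below 2 µM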;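 also: 0% = DMSO untreated growth and 100% = chloroquine plus artemisinin killed control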). The settings on record: P. falciparum Dd2 in RBCs, LDH growth readout, 72 h; at 2 µM; stronger effect = higher value.
Assay [2] can be described thus: human hepatoma cell viability loss – ATP luminescence, cytotoxicity control for P. falciparum antimalarial project, primary screen (AID 2303;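 active = inhibition above 50%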;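 also: 0% = DMSO wells and 100% = digitonin-killed cells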). The settings on record: HepG2 viability, 24-48 h, at 10 µM, stronger effect = higher value.
Assay [3] addresses L-lactate dehydrogenase (Plasmodium falciparum (isolate CDC / Honduras)) (UniProt Q27743). Description: PfLDH activity inhibition – cell lysate, 3D7 strain, counter-screen for P. falciparum growth inhibition project (AID 2304).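 Also: 0% = vehicle and 100% = reference inhibitor.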 The settings on record: P. falciparum 3D7 crude extract, LDH APAD/NBT absorbance; at 2 µM; stronger effect = higher value. Background: Counterscreens check selectivity or assay interference.

A short description of assay [4]: inhibition of 3D7 malaria parasite growth – strain 3D7 (AID 2306).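 Also: 0% = DMSO wells and 100% = chloroquine plus artemisinin control wells.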 The settings on record: P. falciparum 3D7 erythrocytic growth, LDH absorbance, 72 h; at 2 µM; stronger effect = higher value.
For assay [5], the target named is Calcium-dependent protein kinase 1 (Plasmodium falciparum (isolate 3D7)) (UniProt P62344). Description: PfCDPK1 kinase inhibitors, biochemical, TCAMS library (AID 1159585; cut-off not given, nearly all actives have IC50 up to about 0.98 µM;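 also: inhibitors leave more ATP so luminescence rises with inhibition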). The note with it: recombinant PfCDPK1, Kinase-Glo ATP depletion luminescence.
Assay [6] has as its target Plasmodium falciparum protein kinase 6 (PK6, PF3D7_1337100) (UniProt Q8IDW1). Description: PfPK6 kinase inhibitors, biochemical, TCAMS library (AID 1159586). The settings on record: recombinant PfPK6, Kinase-Glo ATP depletion luminescence. For orientation: Kinase-Glo measures the ATP left after a reaction by luminescence.
For assay [7], the target named is Protein kinase 7 (PK7), Plasmodium falciparum 3D7 (PF3D7_0213400) (UniProt Q7YTF7). Description: inhibition of Plasmodium PK7 catalytic activity – biochemical, TCAMS antimalarial set, Kinase-Glo luminescence (AID 1159587). The note with it: recombinant PfPK7, Kinase-Glo ATP depletion luminescence.
Assay [8] concerns the target Calcium-dependent protein kinase 4 (Plasmodium falciparum (isolate 3D7)) (UniProt Q8IBS5). Nature of the assay: PfCDPK4 kinase inhibitors, biochemical, TCAMS library (AID 1159588; cut-off not given, nearly all actives have IC50 up to about 0.91 µM). The note with it: recombinant PfCDPK4, Kinase-Glo ATP depletion luminescence.

Sequence of Plasmodium falciparum protein kinase 6 (PK6, PF3D7_1337100) (Q8IDW1 1-305): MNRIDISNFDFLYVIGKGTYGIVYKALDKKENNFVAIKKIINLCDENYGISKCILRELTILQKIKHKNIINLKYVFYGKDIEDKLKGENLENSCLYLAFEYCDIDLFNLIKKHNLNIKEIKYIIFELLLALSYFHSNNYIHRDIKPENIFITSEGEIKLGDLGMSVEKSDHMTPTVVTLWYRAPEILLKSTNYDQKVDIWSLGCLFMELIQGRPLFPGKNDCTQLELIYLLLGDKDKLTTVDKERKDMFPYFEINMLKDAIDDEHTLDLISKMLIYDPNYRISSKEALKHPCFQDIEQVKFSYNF
Sequence of L-lactate dehydrogenase (Plasmodium falciparum (isolate CDC / Honduras)) (Q27743 whole entry, looked up): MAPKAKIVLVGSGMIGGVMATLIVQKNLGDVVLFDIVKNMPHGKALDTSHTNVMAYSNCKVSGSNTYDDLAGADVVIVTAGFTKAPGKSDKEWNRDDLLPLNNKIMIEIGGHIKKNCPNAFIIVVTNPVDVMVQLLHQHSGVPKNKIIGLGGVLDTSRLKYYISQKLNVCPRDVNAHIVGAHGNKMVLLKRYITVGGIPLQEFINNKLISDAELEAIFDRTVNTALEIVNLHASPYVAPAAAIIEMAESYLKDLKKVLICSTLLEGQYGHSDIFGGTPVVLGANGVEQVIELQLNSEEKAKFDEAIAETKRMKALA
Sequence of Calcium-dependent protein kinase 1 (Plasmodium falciparum (isolate 3D7)) (P62344 whole entry, looked up): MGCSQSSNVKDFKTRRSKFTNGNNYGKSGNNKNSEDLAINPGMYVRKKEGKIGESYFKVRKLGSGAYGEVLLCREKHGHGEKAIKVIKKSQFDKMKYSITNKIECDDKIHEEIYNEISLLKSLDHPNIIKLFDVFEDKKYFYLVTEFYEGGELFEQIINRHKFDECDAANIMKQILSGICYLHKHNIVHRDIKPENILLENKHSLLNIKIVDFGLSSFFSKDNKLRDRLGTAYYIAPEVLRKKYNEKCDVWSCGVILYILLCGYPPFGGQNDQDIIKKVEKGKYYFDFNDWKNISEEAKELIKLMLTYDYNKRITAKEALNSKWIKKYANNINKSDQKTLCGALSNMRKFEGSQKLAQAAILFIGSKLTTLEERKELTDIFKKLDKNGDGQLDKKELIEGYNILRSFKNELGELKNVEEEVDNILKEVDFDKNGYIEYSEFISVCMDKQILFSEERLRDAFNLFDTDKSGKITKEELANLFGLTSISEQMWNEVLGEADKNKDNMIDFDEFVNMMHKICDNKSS
Sequence of Protein kinase 7 (PK7), Plasmodium falciparum 3D7 (PF3D7_0213400) (Q7YTF7 1-343): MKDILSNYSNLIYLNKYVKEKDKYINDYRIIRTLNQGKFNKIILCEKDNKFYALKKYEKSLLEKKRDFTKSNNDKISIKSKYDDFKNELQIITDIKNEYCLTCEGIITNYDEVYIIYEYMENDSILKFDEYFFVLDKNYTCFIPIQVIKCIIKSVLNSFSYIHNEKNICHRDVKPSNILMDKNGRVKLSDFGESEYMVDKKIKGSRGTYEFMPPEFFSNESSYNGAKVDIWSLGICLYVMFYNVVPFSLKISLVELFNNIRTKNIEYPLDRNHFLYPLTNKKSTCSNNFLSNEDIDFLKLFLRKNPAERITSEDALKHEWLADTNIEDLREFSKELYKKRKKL
Sequence of Calcium-dependent protein kinase 4 (Plasmodium falciparum (isolate 3D7)) (Q8IBS5 whole entry, looked up): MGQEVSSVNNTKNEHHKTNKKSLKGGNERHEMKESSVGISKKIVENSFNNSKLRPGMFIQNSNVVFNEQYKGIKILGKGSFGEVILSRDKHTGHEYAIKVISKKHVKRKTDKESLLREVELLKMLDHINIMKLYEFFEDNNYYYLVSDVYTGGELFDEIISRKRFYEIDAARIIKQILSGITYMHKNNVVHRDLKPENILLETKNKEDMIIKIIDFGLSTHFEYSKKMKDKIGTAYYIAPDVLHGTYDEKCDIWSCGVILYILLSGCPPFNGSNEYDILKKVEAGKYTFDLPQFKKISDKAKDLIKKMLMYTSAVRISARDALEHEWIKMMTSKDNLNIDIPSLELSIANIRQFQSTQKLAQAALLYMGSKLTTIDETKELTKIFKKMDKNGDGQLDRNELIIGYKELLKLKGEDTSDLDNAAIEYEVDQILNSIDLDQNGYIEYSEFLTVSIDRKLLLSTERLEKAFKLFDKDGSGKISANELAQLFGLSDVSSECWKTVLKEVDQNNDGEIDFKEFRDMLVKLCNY

For `NC1=NC(c2ccccc2)(c2ccccc2)C(=O)N1CC=Cc1ccccc1`, the growth inhibition is 70% (active) in assay [1] and 98% (active) in assay [4]. For the same molecule, the values for the inhibition in assay [2] and in assay [3] were 23% and -3%, respectively. Further, the outcome in assay [5], in assay [6], in assay [7] and in assay [8] was inactive.

In the case of `CC(=O)N(C)c1cccc(C(=O)Nc2ccc(-c3cccc(-c4nc5ccc(C(F)(F)F)cc5[nH]4)c3)cc2)c1`, the results for the growth inhibition in assay [1] and in assay [4] were 10% and 94% (active), respectively. Besides, the inhibition in assay [2] is 79% (active); in assay [3] it was -2%. Further, the result in assay [5], in assay [6], in assay [7] and in assay [8] was inactive.

In the case of `CC(Oc1ccc(Cl)cc1)C(=O)NCCC1CCN(CCCCCNC(=O)/C=C/c2ccc(Cl)c(Cl)c2)CC1` (stereo not given), the growth inhibition in assay [1] was 20%; in assay [4], 89% (active). Further, the inhibition was 48% in assay [2] and -5% in assay [3]. Besides, the outcome in assay [5], in assay [6], in assay [7] and in assay [8] was inactive.

As to `N#Cc1ccc2c(c1)CCN(CCC1CCC(NC(=O)/C=C/c3ccc(F)c4ccccc34)CC1)CC2` (stereo not given), the growth inhibition in assay [1] was 19%; in assay [4], 95% (active). Further, the figures for the inhibition in assay [2] and in assay [3] were 29% and -2%, respectively. For the same molecule, the outcome in assay [5], in assay [6], in assay [7] and in assay [8] was inactive.

Take `COc1ccc2nccc([C@@H](O)CN3CCC(CO)(NCc4cc5ccccc5o4)CC3)c2c1`: the figures for the growth inhibition in assay [1] and in assay [4] were 7% and 85% (active), respectively. The inhibition was 12% in assay [2] and -1% in assay [3]. Further, the result in assay [5], in assay [6], in assay [7] and in assay [8] was inactive.

As to `Cn1c(N)c(C(=O)CSc2ncc(-c3ccc(F)cc3)n2Cc2ccccc2)c(=O)n(C)c1=O`, the growth inhibition in assay [1] is 66% (active); in assay [4], 88% (active). Besides, the inhibition in assay [2] was 11%; in assay [3], 1%. In addition, the outcome in assay [5], in assay [6], in assay [7] and in assay [8] was inactive.

In the case of `Nc1cccc(CNCc2ccc(-c3cccc(-c4nc5ccc(F)cc5[nH]4)c3)cc2)c1`, the growth inhibition is 94% (active) in assay [1] and 101% (active) in assay [4]. The inhibition in assay [2] is 36%; in assay [3], -3%. Further, the outcome in assay [5], in assay [6], in assay [7] and in assay [8] was inactive.

As to `COc1ccc2nc3cc(Cl)ccc3c(NCCCO)c2c1`, the growth inhibition in assay [1] and in assay [4] was 100% (active) each time. Further, the inhibition was 32% in assay [2] and -1% in assay [3]. Besides, the result in assay [5], in assay [6], in assay [7] and in assay [8] was inactive.

As for `O=C(Nc1ccc(OC2CCN(Cc3ccccc3)CC2)c(Cl)c1)c1ccco1`, the growth inhibition in assay [1] and in assay [4] was 96% (active) each time. Also, the figures for the inhibition in assay [2] and in assay [3] were 8% and 6%, respectively. The outcome in assay [5], in assay [6], in assay [7] and in assay [8] was inactive.

Regarding `CN(Cc1ccc(C#N)cc1)C1CCN(c2cc(NC(=O)c3cccc(F)c3)ccn2)CC1`, the growth inhibition is -9% in assay [1] and 83% (active) in assay [4]. For the same molecule, the inhibition in assay [2] was 9%; in assay [3] it was -2%. Also, the result in assay [5], in assay [6], in assay [7] and in assay [8] was inactive.

For the molecule `Cc1cc(-c2ccc(CNC3Cc4ccccc4C3)cc2)ccc1S(=O)(=O)NCCN1CCCC1`, the growth inhibition in assay [1] is 73% (active); in assay [4], 101% (active). The inhibition in assay [2] is 99% (active); in assay [3], 0%. The result in assay [5], in assay [6], in assay [7] and in assay [8] was inactive.

With `COc1ccc2nccc([C@@H](O)CN3CCC(NC(=O)c4ccc(-c5ccc(C#N)cc5)cc4)CC3)c2c1`, the growth inhibition in assay [1] was 91% (active); in assay [4] it was 101% (active). Moreover, the figures for the inhibition in assay [2] and in assay [3] were 42% and 4%, respectively. Further, the outcome in assay [5], in assay [6], in assay [7] and in assay [8] was inactive.

In the case of `O=C(C=Cc1ccc(Cl)c(Cl)c1)NCCCCCN1CCC(CCCNS(=O)(=O)c2cccc(C(F)(F)F)c2)CC1`, the growth inhibition was 59% (active) in assay [1] and 100% (active) in assay [4]. For the same molecule, the inhibition in assay [2] was 99% (active); in assay [3] it was 3%. For the same molecule, the result in assay [5], in assay [6], in assay [7] and in assay [8] was inactive.

Regarding `NC1CCN(Cc2ccc(-c3ccc(-c4nc5ccccc5[nH]4)cc3)cc2)C1` (stereo not given), the growth inhibition in assay [1] is 100% (active); in assay [4], 101% (active). Further, the figures for the inhibition in assay [2] and in assay [3] were 34% and -5%, respectively. Further, the outcome in assay [5], in assay [6], in assay [7] and in assay [8] was inactive.

As to `Cc1cc2c(cc1C(F)(F)F)N(C(=O)Nc1cnc(OCCN(C)C)c(C(F)(F)F)c1)CC2`, the growth inhibition is 25% in assay [1] and 88% (active) in assay [4]. In addition, the inhibition in assay [2] is 28%; in assay [3] it was -2%. For the same molecule, the result in assay [5], in assay [6], in assay [7] and in assay [8] was inactive.

With `Nc1c2ccccc2nc2cc([N+](=O)[O-])ccc12`, the growth inhibition in assay [1] is 26%; in assay [4], 98% (active). Besides, the inhibition in assay [2] was 92% (active); in assay [3], -1%. The result in assay [5], in assay [6], in assay [7] and in assay [8] was inactive.

Regarding `O=C(CN1CCN(C(=O)c2ccco2)CC1)Nc1ccccc1Br`, the growth inhibition was 96% (active) in assay [1] and 97% (active) in assay [4]. The results for the inhibition in assay [2] and in assay [3] were 15% and -4%, respectively. The outcome in assay [5], in assay [6], in assay [7] and in assay [8] was inactive.

For the molecule `Cc1cc(C)c(NC(=O)NC2CCN(CCCCCNC(=O)/C=C/c3ccc(Cl)c(Cl)c3)C2)c(C)c1` (stereo not given), the growth inhibition is 48% in assay [1] and 99% (active) in assay [4]. For the same molecule, the inhibition is 23% in assay [2] and 1% in assay [3]. Also, the result in assay [5], in assay [6], in assay [7] and in assay [8] was inactive.

Turning to `CN(C)CCN1CCN(Cc2cccc(-c3csc(-c4nc5ccccc5[nH]4)c3)c2)CC1`, the growth inhibition is 97% (active) in assay [1] and 100% (active) in assay [4]. Further, the inhibition is 28% in assay [2] and -5% in assay [3]. For the same molecule, the outcome in assay [5], in assay [6], in assay [7] and in assay [8] was inactive.

As for `Cc1noc(C)c1C(=O)N1CCc2cc3nccc(N4CCN5CCC[C@H]5C4)c3cc21`, the growth inhibition in assay [1] is 9%; in assay [4], 93% (active). The figures for the inhibition in assay [2] and in assay [3] were 7% and -5%, respectively. Moreover, the result in assay [5], in assay [6], in assay [7] and in assay [8] was inactive.
